Only a selection was taken, and hits are over-represented in it overall.
DUSP3 inh: VHR1 phosphatase inhibitors, primary screen, biochemical, colorimetric, HTS | Dual specificity protein phosphatase 3 (Homo sapiens), P51452 | recombinant VHR phosphatase, colorimetric substrate read-out | inhibition, % at 20 µM | hit rate 0.7% among 50,000; in the data active means inhibition above about 60%
Target sequence (P51452 whole entry, looked up): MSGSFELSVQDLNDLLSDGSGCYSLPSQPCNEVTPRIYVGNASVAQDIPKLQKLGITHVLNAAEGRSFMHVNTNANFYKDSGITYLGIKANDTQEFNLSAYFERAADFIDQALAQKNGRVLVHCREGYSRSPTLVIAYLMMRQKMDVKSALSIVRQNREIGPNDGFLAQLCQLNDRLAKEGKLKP
Large screens that a line does not name were inactive.

O=C(O)c1ccc(/C=C2\SC(=S)N(C(Cc3ccccc3)C(=O)O)C2=O)cc1 (stereo not drawn)	none
CCOC(=O)C1=NNC2C(=O)N(c3ccc(Cl)cc3Cl)C(=O)C12 (stereo not drawn)	DUSP3 inh 116
CC(C)c1ccc(N2C(=O)NC(=O)/C(=C/c3cccc([N+](=O)[O-])c3)C2=O)cc1	none
CCNC(=O)c1ccc(Cl)cc1Cl	none
Fc1ccc(NC(=S)NCCN2CCOCC2)cc1	none
O=C(COc1ccc(Cl)cc1)Nc1nc(-c2ccc(Cl)cc2)cs1	none
CCC(C)N1C(=O)C(=O)N(C2CCCCC2)C1=O (stereo not drawn)	none
Nc1cccc(C2=Nc3cccc4cccc(c34)N2)c1	DUSP3 inh 85
Brc1ccc2nc(N/N=C/c3ccccc3)nc(-c3ccccc3)c2c1	none
Cc1[nH]n(-c2nc(-c3cccc([N+](=O)[O-])c3)cs2)c(=O)c1N=Nc1ccc(Cl)c(Cl)c1	none
Cc1cc(C23CC4CC(CC(C(=O)O)(C4)C2)C3)c(C)cc1C12CC3CC(CC(C(=O)O)(C3)C1)C2	none
c1ccc(-n2nnnc2SCc2cccc(CSc3nnnn3-c3ccccc3)n2)cc1	none
CC(C)Cn1c(=S)[nH]c2sc3c(c2c1=O)CC(C)(C)OC3	none
COc1ccccc1/C=N/N=C1/NC(=O)C(Cc2ccc(Cl)cc2Cl)S1 (stereo not drawn)	none
N#C/C(=C\c1ccc(-c2ccc(Cl)c(Cl)c2)o1)C(N)=O	DUSP3 inh 70
CC12CCCCC1C2C(=O)N/N=C\c1ccc(Cl)cc1Cl (stereo not drawn)	none
COc1ccc(C2/C(=C(/O)c3ccccc3)C(=O)C(=O)N2CC2CCCO2)c(OC)c1 (stereo not drawn)	none
COC(=O)C1C2C(=O)N(c3ccccc3)C(=O)C12c1ccc(Cl)cc1 (stereo not drawn)	none
Cc1cc(C)cc(-n2c(C)cc(C=C3SC(=S)NC3=O)c2C)c1	none
COc1cccc(/C=C2/C(=O)NC(=O)N(c3ccc(C(C)C)cc3)C2=O)c1O	DUSP3 inh 89.0

Source: PubChem (Sanford-Burnham Center for Chemical Genomics)
